“And” between values parts separate entries of the source, which are not always exact repeats. Equal values may be shown once. About 2,000 (36%) of roughly 5,500 compounds were called active. Roughly 18% stayed inconclusive and do not appear here. No stated cut-off is given here; in the data, active means normalized growth mostly below about 0.91 (no sharp cut-off); inconclusive means no clear call, values can overlap the other calls; inactive means mostly above about 0.92. The list shows a part of the results.
Assay: chemical genetic growth profiling, strain panel (AID 1159580);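 further: tested at 20 µM; growth read once vehicle control cultures reached saturation at 30 °C; 1 = growth at the plate median or of vehicle wells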
Conditions: S. cerevisiae deletion strains, growth OD

Measured: normalized growth

CNC(=O)O/N=C(\C)SC
inactive: locus YAL013W, strain DEP1, stronger effect = lower value 1 | locus YAL021C, strain ccr4, stronger effect = lower value 0.987 | locus YAL026C, strain drs2, stronger effect = lower value 1 | locus YAL030W, strain snc1, stronger effect = lower value 1.01 | locus YBL061C, strain skt5, stronger effect = lower value 1 | locus YBR009C, strain hhf1, stronger effect = lower value 1.01 | locus YBR021W, strain FUR4, stronger effect = lower value 1.03 | locus YBR023C, strain chs3, stronger effect = lower value 1 | locus YBR171W, strain sec66, stronger effect = lower value 1 | locus YBR229C, strain ROT2, stronger effect = lower value 1.01 | locus YBR231C, strain swc5, stronger effect = lower value 1 | locus YBR279W, strain paf1, stronger effect = lower value 0.999 | locus YCL011C, strain gbp2, stronger effect = lower value 1.01 | locus YCL016C, strain dcc1, stronger effect = lower value 0.998 | locus YCL029C, strain bik1, stronger effect = lower value 0.983 | locus YCL061C, strain MRC1, stronger effect = lower value 1 | locus YCL069W, strain vba3, stronger effect = lower value 1 | locus YCR088W, strain abp1, stronger effect = lower value 1 | locus YDL005C, strain med2, stronger effect = lower value 1 | locus YDL035C, strain GPR1, stronger effect = lower value 1.02 | locus YDL040C, strain nat1, stronger effect = lower value 0.999 | locus YDL074C, strain BRE1, stronger effect = lower value 1.07 | locus YDL101C, strain DUN1, stronger effect = lower value 1.02 | locus YDL134C, strain PPH21, stronger effect = lower value 1.01 | locus YDL185W, strain tfp1, stronger effect = lower value 0.988 | locus YDL192W, strain arf1, stronger effect = lower value 0.981 | locus YDR001C, strain nth1, stronger effect = lower value 1 | locus YDR069C, strain doa4, stronger effect = lower value 1 | locus YDR101C, strain arx1, stronger effect = lower value 0.983 | locus YDR137W, strain rgp1, stronger effect = lower value 1.01 | locus YDR150W, strain NUM1, stronger effect = lower value 1.01 | locus YDR159W, strain sac3, stronger effect = lower value 1 | locus YDR162C, strain NBP2, stronger effect = lower value 0.987 | locus YDR195W, strain ref2 0.971 | locus YDR297W, strain sur2, stronger effect = lower value 1.02 | locus YDR318W, strain mcm21, stronger effect = lower value 0.994 | locus YDR334W, strain swr1, stronger effect = lower value 0.999 | locus YDR335W, strain msn5, stronger effect = lower value 0.997 | locus YDR388W, stronger effect = lower value 0.984 | locus YDR392W, strain spt3, stronger effect = lower value 1 | locus YDR502C, strain sam2, stronger effect = lower value 0.993 | locus YEL003W, strain gim4, stronger effect = lower value 1 | locus YEL037C, strain rad23, stronger effect = lower value 1 | locus YEL061C, strain CIN8 (second series), stronger effect = lower value 1 | locus YEL061C, strain CIN8, stronger effect = lower value 1.01 | locus YER015W, strain faa2, stronger effect = lower value 0.982 | locus YER016W, strain bim1, stronger effect = lower value 1 | locus YER110C, stronger effect = lower value 0.977 | locus YER111C, strain swi4, stronger effect = lower value 0.996 | locus YER155C, strain BEM2 (second series), stronger effect = lower value 1.01 | locus YER155C, strain BEM2, stronger effect = lower value 1.01 | locus YER167W, strain BCK2, stronger effect = lower value 0.993 | locus YFR010W, strain ubp6, stronger effect = lower value 0.997 | locus YGL078C, strain dbp3, stronger effect = lower value 0.98 | locus YGL086W, strain mad1, stronger effect = lower value 0.984 | locus YGL167C, strain pmr1, stronger effect = lower value 0.996 | locus YGL173C, strain kem1, stronger effect = lower value 0.991 | locus YGL227W, strain vid30, stronger effect = lower value 1.01 | locus YGL240W, strain doc1, stronger effect = lower value 0.987 | locus YGL248W, strain PDE1, stronger effect = lower value 1.04 | locus YGL253W, strain hxk2, stronger effect = lower value 0.998 | locus YGR078C, strain PAC10, stronger effect = lower value 1 | locus YGR135W, strain pre9, stronger effect = lower value 0.998 | locus YGR229C, strain SMI1, stronger effect = lower value 1.03 | locus YGR252W, strain gcn5, stronger effect = lower value 0.986 | locus YHR013C, strain ard1, stronger effect = lower value 0.998 | locus YHR027C, strain rpn1, stronger effect = lower value 0.989 | locus YHR030C, strain SLT2, stronger effect = lower value 0.988 and 1.07 | locus YHR079C, strain IRE1 (second series), stronger effect = lower value 0.993 | locus YHR079C, strain IRE1, stronger effect = lower value 1.05 | locus YHR094C, strain hxt1, stronger effect = lower value 0.983 | locus YHR129C, strain ARP1, stronger effect = lower value 1.01 | locus YHR142W, strain chs7, stronger effect = lower value 1.01 | locus YHR200W, strain rpn10, stronger effect = lower value 0.99 | locus YIL066C, strain RNR3, stronger effect = lower value 1.03 | locus YIL073C, strain SPO22, stronger effect = lower value 0.995 | locus YIL125W, strain kgd1, stronger effect = lower value 0.986 | locus YIR030C, strain dcg1, stronger effect = lower value 0.98 | locus YJL092W, strain hpr5, stronger effect = lower value 0.996 | locus YJL095W, strain BCK1 (second series), stronger effect = lower value 0.996 | locus YJL095W, strain BCK1, stronger effect = lower value 1.01 and 1.04 | locus YJL115W, strain asf1, stronger effect = lower value 1 | locus YJL129C, strain trk1, stronger effect = lower value 1.01 | locus YJL134W, strain LCB3, stronger effect = lower value 1.02 | locus YJL154C, strain vps35, stronger effect = lower value 0.999 | locus YJL164C, strain tpk1, stronger effect = lower value 1 | locus YJL166W, strain qcr8, stronger effect = lower value 1 | locus YJL168C, strain set2, stronger effect = lower value 0.989 | locus YJL187C, strain SWE1 (second series), stronger effect = lower value 1.01 | locus YJL187C, strain SWE1, stronger effect = lower value 1.02 | locus YJR043C, strain POL32, stronger effect = lower value 1.01 | locus YJR066W, strain TOR1, stronger effect = lower value 0.988
